Experimental data published in PubChem BioAssay (Tox21).
Several values for one entry are separate records, joined by “and”; a condition that tells them apart may be missing. Equal entries are not always repeated. Records with an inconclusive call do not appear. Unmarked numbers belong to inactive results. Activity calls are given as the source filed them. Calls follow the shape of the dose curve; as a rule, active = well fitted activation curve with a large enough effect in the repeat runs; inconclusive = weak or mixed curves; inactive = no such curve, though single readings can be large or run the other way.
% is scaled to controls: 0 for no effect and ±100 for the full control effect.

Each compound was assayed against Nuclear receptor subfamily 1 group I member 2 (Homo sapiens) (UniProt O75469) (assay: Human pregnane X receptor (PXR) small molecule agonists, qHTS assay (AID 1346982; also: nearly all actives have a fitted effect of over 35% in size; also: potency is read from the fitted curve at half-maximal effect)). Details: PXR-Luc HepG2, CYP3A4 luciferase reporter, 24 h; series mostly up to 92.4 µM; activation: at the top concentration.
Sequence of Nuclear receptor subfamily 1 group I member 2 (Homo sapiens) (O75469 whole entry, looked up): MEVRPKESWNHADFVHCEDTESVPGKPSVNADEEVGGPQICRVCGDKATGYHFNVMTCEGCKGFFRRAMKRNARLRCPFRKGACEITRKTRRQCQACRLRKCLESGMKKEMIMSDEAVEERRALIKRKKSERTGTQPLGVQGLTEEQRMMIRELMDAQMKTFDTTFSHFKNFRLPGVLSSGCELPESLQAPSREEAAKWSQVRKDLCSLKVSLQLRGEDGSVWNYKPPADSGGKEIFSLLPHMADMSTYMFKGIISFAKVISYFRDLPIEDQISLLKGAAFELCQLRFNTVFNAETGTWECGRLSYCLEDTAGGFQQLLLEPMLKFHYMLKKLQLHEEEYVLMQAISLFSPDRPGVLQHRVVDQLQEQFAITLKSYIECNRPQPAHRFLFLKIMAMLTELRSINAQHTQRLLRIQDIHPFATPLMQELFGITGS
How it was run: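 Luciferase signal from ONE-Glo (30 min, room temperature) measured activation of hPXR-driven CYP3A4 reporter expression in PXR-Luc HepG2 cells treated with compounds for 24 hr at 37 C.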
For `CC(C)Br`, the “activation” value was 10.9%.
With `CN(C)c1ccc(N)cc1` the Potency was 8.42 µM (active).
`N#Cc1c[nH]cc1-c1cccc2c1OC(F)(F)O2` was tested, and the Potency was 27.3 µM (active).
For `Nc1cc(Cl)ccc1Cl`, the “activation” value was -0.504%.
For `COP(=O)(OC)Oc1ccc([N+](=O)[O-])cc1`, the “activation” value was 4.28%.
In the case of `FC(F)C(F)(F)OCC(Cn1cncn1)c1ccc(Cl)cc1Cl` (stereo not given), the Potency was 27.1 µM (active).
In the case of `c1ccc(Nc2ccc(Nc3ccccc3)cc2)cc1`, the Potency was 24.2 µM (active).
`c1csc(-c2ccc(-c3cccs3)s2)c1` was tested, and the Potency was 19.3 µM (active).
`CC1CCCC1` was tested, and the “activation” value was 5.51%.
In the case of `Nc1ccc(N=Nc2ccccc2)cc1`, the Potency was 27.3 µM (active).
In the case of `Oc1ccc([C@H]2CNCc3c2ccc(O)c3O)cc1O`, the “activation” value was -7.09% [at 42.5 µM].
With `Cc1nn(-c2cc(NS(C)(=O)=O)c(Cl)cc2Cl)c(=O)n1C(F)F` the “activation” value was 6.86%.
In the case of `CSC(C)(C)/C=N/O`, the “activation” value was -9.69%.
With `O=c1c2ccccc2c(=O)c2c1cc(Cl)c1[nH]c3c([nH]c12)c(Cl)cc1c(=O)c2ccccc2c(=O)c13` the “activation” value was 27.1%.
With `CN(C)CCc1c[nH]c2ccccc12` the “activation” value was -19.7%.
In the case of `CCN(CC)C(=S)S`, the Potency was 27.1 µM (active) and 61.1 µM (active).
With `O=[N+]([O-])c1ccc(Cl)c(Cl)c1Cl` the “activation” value was 4.66%.
In the case of `CCOP(=S)(OCC)Oc1cc(C)nc(N(CC)CC)n1`, the Potency was 17.2 µM (active).
With `[O]=[Cr][O][Cr]=[O]` the “activation” value was 8.62%.
With `O=[N+]([O-])c1cccc2cccc([N+](=O)[O-])c12` the Potency was 30.8 µM (active).
With `O=NN(CCO)CCO` the “activation” value was 6.9%.
In the case of `CCOP(=S)(NC(C)C)Oc1ccccc1C(=O)OC(C)C` (stereo not given), the Potency was 3.06 µM (active).
`COc1ccc2c(c1OC)C(=O)O[C@@H]2[C@H]1c2cc3c(cc2CCN1C)OCO3` was tested, and the Potency was 30.3 µM (active).
For `CCC[CH2][Sn]([CH2]CCC)([CH2]CCC)[CH2]CCC`, the Potency was 6.11 µM (active).
`O=[N+]([O-])C(Br)Br` was tested, and the “activation” value was 3.15%.
For `CO/N=C(/C1=NOCCO1)c1ccccc1Oc1ncnc(Oc2ccccc2Cl)c1F`, the Potency was 27.3 µM (active).
In the case of `CC(C)C(Br)C(=O)NC(N)=O` (stereo not given), the “activation” value was -12.6% [at 42.5 µM].

Each compound was assayed against Nuclear receptor subfamily 1 group I member 2 (Rattus norvegicus) (UniProt Q9R1A7) (assay: Rat pregnane X receptor (rPXR) activation by small molecules, qHTS assay (AID 1346983; also: nearly all actives have a fitted effect of over 20% in size)). Details: rPXR luciferase reporter cells, One-Glo luminescence, 24 h; max activation: active compounds read high.
Sequence of Nuclear receptor subfamily 1 group I member 2 (Rattus norvegicus) (Q9R1A7 whole entry, looked up): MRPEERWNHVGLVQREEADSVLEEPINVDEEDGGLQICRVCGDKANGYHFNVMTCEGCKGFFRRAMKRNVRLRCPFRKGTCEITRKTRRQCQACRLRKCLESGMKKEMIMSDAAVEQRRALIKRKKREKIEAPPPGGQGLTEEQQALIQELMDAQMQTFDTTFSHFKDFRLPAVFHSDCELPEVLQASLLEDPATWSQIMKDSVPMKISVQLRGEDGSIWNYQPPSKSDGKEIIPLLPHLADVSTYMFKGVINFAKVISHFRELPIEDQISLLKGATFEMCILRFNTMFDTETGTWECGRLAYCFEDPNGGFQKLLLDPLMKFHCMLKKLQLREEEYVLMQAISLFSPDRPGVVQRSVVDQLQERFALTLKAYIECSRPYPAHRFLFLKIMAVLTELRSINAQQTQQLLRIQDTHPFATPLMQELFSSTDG
How it was run: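 Luminescent readout (One-Glo luciferase, 30 min room temperature) followed 24 hr compound treatment at 37 C of rPXR cells plated 2,000 per well and preincubated 5hr; qHTS format with compounds delivered in DMSO.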
Work on `Clc1ccc(C2(Cn3cncn3)OCCO2)c(Cl)c1` yielded a max activation of -0.146%.
With `CC(C)c1c(CN(C)C(C)Cc2ccccc2)n(C)n(-c2ccccc2)c1=O` (stereo not given) the max activation was 8.57%.
Work on `CC(C)C(Br)C(=O)NC(N)=O` (stereo not given) yielded a max activation of -0.856%.
